Assay results as given in PubChem BioAssay.

experiment: probe aNog binding to arrayed compounds – biochemical, biotinylated probe, 635/667 nm fluorescence, primary screen (AID 1115); details: small-molecule microarray, higher = more signal;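 also: probe is biotinylated aNog protein used at 0.15 µg/mL for 1 h at 4 C; z-score combines 667 nm fluorescence of each spot with its signal to noise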

| Structure (SMILES) | composite z-score |
| --- | --- |
| CC(CO)N1C(=O)[C@@H]2C3C(=O)OCCC/C=C\[C@H]3OC23C=CCN(C(C)(C)C)C(=O)[C@@H]13 (stereo not given in full) | -0.147 |
| CN1C(=O)C2C=CC(C(O)c3ccccc3)N(N(c3ccccc3)c3ccccc3)C2C1=O (stereo not given) | 0.235 |
| C=CCOC(=O)[C@H]1[C@@H]2C(=O)O[C@@H](c3ccccc3)[C@@H](c3ccccc3)N2[C@@H](c2ccc(OCCOC(=O)[C@@H]3C[C@@H]4C(=O)N[C@@H](CCCCNC(C)=O)C(=O)N4[C@@H]3c3ccc(O)cc3)cc2)[C@]12C(=O)Nc1ccccc12 | 0.45 |
| C[C@H]1C2[C@H](Cc3ccccc3)NC(=O)[C@]23C(=O)N[C@H](Cc2ccccc2)C(=O)N2CCC[C@H]2C(=O)NC/C=C\C/C=C/C3[C@@H]2O[C@]12C (stereo not given in full) | -0.0003 |
| CC(C)C(O)C1C=CC2C(=O)NC(=O)C2N1Nc1ccc(Cl)cc1Cl (stereo not given) | 0.0266 |
| COC(=O)C(CC#Cc1ccc2c(c1)[C@]1(C(=O)N2)[C@H](C(=O)Nc2nc3ccccc3s2)[C@H]2C(=O)O[C@H](c3ccccc3)[C@H](c3ccccc3)N2[C@@H]1c1ccc(O)cc1)C(=O)OC | 0.406 |
| CC(C)C(O)C1C=CC2C(=O)N(c3ccccc3)C(=O)C2N1Nc1ccc([N+](=O)[O-])cc1 (stereo not given) | 0.202 |
| CC(C)C[C@@H]1NC(=O)[C@@H]2C[C@H](C(=O)NCc3ccc(F)cc3)[C@H](c3cccc(OCCO)c3)N2C1=O | -0.0315 |
| CCCC[C@H]1OB(O)C[C@H]2C1=C(COC)C[C@H]1C(=O)N(C)C(=O)[C@H]12 | -0.0496 |
| COCCOC(=O)N1C(=O)[C@@]2(c3cc(C#Cc4ccc(OC)cc4)ccc31)[C@H](c1ccccc1OCCO)N1[C@H](c3ccccc3)[C@H](c3ccccc3)OC(=O)[C@H]1[C@@H]2C(=O)NC[C@H](O)c1ccccc1 | 0.407 |
